# Bioassay records deposited in PubChem BioAssay by National Center for Advancing Translational Sciences (NCATS).
# IMPase cell inh = IMPase inhibition in cells; 120,000 tested, under 10 active; P97697; inhibition (IP1 accumulation), % at 46.1 µM; CHO-M1 cells, IP1 accumulation, HTRF TR-FRET ratio; active = well fitted curve in the direction sought with a large enough effect in the signal ratio, not every such curve was filed as active; inconclusive = small, poorly fitted or top-dose-only effect, or a change in a side signal; inactive = no such curve, though single readings can be large or run the other way; the % refers to the signal ratio;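 note: cells stimulated with carbachol in lithium chloride buffer; plate controls were DMSO basal wells for no effect and reference inhibitor wells for full effect; higher means more IMPase inhibition seen as more IP1 and lower FRET ratio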
# Target sequence (P97697 whole entry, looked up): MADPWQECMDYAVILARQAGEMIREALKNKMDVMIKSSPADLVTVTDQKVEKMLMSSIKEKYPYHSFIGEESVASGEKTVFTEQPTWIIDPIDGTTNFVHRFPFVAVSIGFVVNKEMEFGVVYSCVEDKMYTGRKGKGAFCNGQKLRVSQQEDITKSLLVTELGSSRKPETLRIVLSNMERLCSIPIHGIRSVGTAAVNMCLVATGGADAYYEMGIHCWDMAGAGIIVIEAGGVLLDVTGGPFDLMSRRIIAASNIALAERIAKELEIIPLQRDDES
#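 Elevated IP1 in lysates lowers TR-FRET signal (665/620 ratio and 620 channel reported). Cells were CHO-M1, given carbachol (50 uM as added) plus 50mM LiCl, pH 7.4, 30 min, 37C; compounds titrated up to 46 uM; AC50 by Hill equation.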
# PNC assembly inh = blocks assembly of the perinucleolar compartment. PC3M PTB-GFP, PNC prevalence imaging, 16 h; stronger effect = lower value. activity change (PNC), negative = inhibition, % at 10 µM. 140,000 compounds, 3.1% hits. AID 2417;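 active = readout at or below -70, meaning at least 70% loss of cells showing the perinucleolar compartment, a nuclear body marking cancer cells; inconclusive = readout between -30 and a set limit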;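 note: plate controls were DMSO wells for no effect and camptothecin positive control wells for full effect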
#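 Read-out is percentage of cells bearing a perinucleolar compartment, from automated 20x imaging of fixed, Hoechst-stained PC3M PTB-GFP cells. Cells were seeded 4 h, then exposed 16 h to compound (23 nl of library stock) in duplicate plates.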
# HPGD inh = HPGD (human) dehydrogenase inhibition. P15428. 150,000 compounds, 4.3% hits. Potency, µM, for the others: top-dose activity change, negative = inhibition, usual class: inhibitors. purified HPGD, NADH fluorescence kinetic, PGE2 substrate. AID 894; note: potency is the fitted concentration of half-maximal effect
# Target sequence (P15428 whole entry, looked up): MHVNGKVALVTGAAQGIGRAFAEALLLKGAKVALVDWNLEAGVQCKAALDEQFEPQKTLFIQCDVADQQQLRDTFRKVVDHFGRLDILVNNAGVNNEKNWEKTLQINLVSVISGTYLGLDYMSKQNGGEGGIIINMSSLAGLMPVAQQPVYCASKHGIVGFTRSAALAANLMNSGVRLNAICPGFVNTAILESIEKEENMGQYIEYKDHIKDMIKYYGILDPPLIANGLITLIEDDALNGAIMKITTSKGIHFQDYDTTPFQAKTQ
#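 NADH formation kinetics: reaction with 30 uM PGE2 and 1 mM NAD+ (final), 20 nM enzyme, Tris-HCl pH 8 with Tween 20, after 15 min compound preincubation at room temperature. Fluorescence change, last versus first of five reads.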
# ALDH1A1 block = inhibitors of human aldehyde dehydrogenase 1A1 | AID 1030 | Purified ALDH1A1, NADH fluorescence, propionaldehyde substrate | 220,000 compounds, 7.3% hits | Potency, µM (titrated, usually from 75.3 µM), inactives show top-dose activity, negative = inhibition, hits mostly inhibitors;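 note: potency is the fitted concentration of half-maximal effect; plate controls were no enzyme wells and a reference inhibitor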
# Luc counter = blocks Kinase-Glo luciferase, a counter-screen artifact; AID 1379; Q27757; Potency, µM (top dose mostly 38.3 µM), without a hit: at the highest dose activity change, negative = inhibition, actives largely listed as inhibitors; Kinase-Glo luciferase, ATP luminescence, 8 min; 200,000 compounds, 0.28% hits; active = well fitted inhibition curve with a large enough effect; inconclusive = small, poorly fitted or top-dose-only effect; note: potency is the fitted concentration of half-maximal effect; nearly all actives have a fitted effect of over 60% in size
#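 Compounds were added to a substrate mix at pH 7.2 (50 mM imidazole, 10 uM ATP, within the enzyme's linear range), followed by Kinase-Glo detection reagent; luminescence was measured after 8 minutes at ambient temperature.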
# LMNA splice mod = modulators of lamin A splicing. HeLa LMNA splicing GFP/RFP minigene ratio, 48 h. Potency, µM (top dose mostly 46.1 µM), without a hit: at the top dose ratio change, negative = inhibition, most hits filed as inhibitors. 200,000 compounds, 0.01% hits. AID 1487; active = well fitted inhibition curve with a large enough effect in the signal ratio, with a control signal flat, not every such curve was filed as active; inconclusive = small, poorly fitted or top-dose-only effect, or effect the other way, or a change in a side signal; the % refers to the signal ratio; note: potency is the fitted concentration of half-maximal effect
#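 S3 HeLa cells stably expressing lamin A-EGFP splicing minigene plus DsRed2, 600 cells/well, 48 h compound exposure at 37C. Laser-scanning cytometry; analysed as GFP (500-530 nm)/RFP (575-640 nm) total intensity ratio; 0.5% DMSO vehicle.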
# The depositor's hits bear a star; ? = inconclusive; . = not tested or not shown; [ ] = dose if it differs, or a comment. Rows were chosen to be rich in hits. Some 10% of all compounds tested hit in one or more screens of this group. Unless noted, calls come from the whole dose curve; as a rule, active = well fitted inhibition curve with a large enough effect (not every such curve was filed as active); inconclusive = small, poorly fitted or top-dose-only effect, or another doubt; inactive = no such curve, though single readings can be large or run the other way. Unless noted, % is set by controls: 0 for no effect and ±100 for the full control effect.
SMILES,IMPase cell inh,PNC assembly inh,HPGD inh,ALDH1A1 block,Luc counter,LMNA splice mod
Cc1nc2ccn(Cc3cccnc3)c(=O)c2cc1C(=O)Nc1ccc(F)cc1F,.,.,.,.,.,11.2%[46 µM]
Cc1cccc(OCCCN2C(=O)C(=O)c3cc(C)ccc32)c1,.,.,.,0.1µM*,-2.4%,?
CN(C)CCC(=O)c1ccc(Cl)cc1,4.8,?,15.8µM*,0.112µM*,0.4%,1.7%
O=C(C1CC(=O)N(C2CCCC2)C1)N1CCN(c2ccccc2F)CC1 (centres undefined),4.9,27.2,4.4%,2.6%,-0.7%,6.1%
Cc1ccc(C(=O)CSc2n[nH]c(-c3ccco3)n2)cc1C,-15.5,5.2,5.01µM*,?,3.1%,0.6%
N#Cc1cccc(-c2nc3cnc(N4CCOCC4)nc3n(C3CC3)c2=O)c1,.,.,.,?,.,1.6%
COc1ccc(C)cc1NC(=O)C(OC(=O)C1CC1)c1ccccc1 (centres undefined),.,.,.,3.98µM*,2.5%,-18.2%[46 µM]
NC(=O)c1ccc(-n2nnnc2Oc2ccccc2)cc1,8.4,-9.4,-2.2%,-1.5%,-1.4%,-7.7%
COc1ccc(OC)c(S(=O)(=O)Nc2ccc(O)c3ccccc23)c1,14.0,?,3.16µM*,3.55µM*,4.8%,?
O=C1CC(c2ccco2)Cc2nc(N3CCc4ccccc4C3)ncc21 (centres undefined),1.1,-18.7,?,12.6µM*,10.5%,?
O=C(OCc1nnc(-c2ccccc2)o1)c1ccc2ccccc2n1,10.6,2.5,25.1µM*,5.2%,-0.7%,9.4%
Cc1cccc(N2CCN(C(=O)Cn3c(-c4cccs4)cc4ccccc43)CC2)c1C,.,.,.,.,.,-9.3%[46 µM]
COc1ccccc1OC(=O)c1ccc2nsnc2c1,-10.9,-81.1*,-13.7%,-6.1%,-2.0%,-12.1%
O=C(O)c1c(Cl)c(Cl)c(Cl)c(Cl)c1-c1c2cc(I)c(=O)c(I)c-2oc2c(I)c(O)c(I)cc12,.,.,31.6µM*,31.6µM*,12.6µM*,?
Cc1nc(-c2ccccc2)sc1-c1n[nH]c(=S)n1C,-7.2,-11.0,-28.2%,25.1µM*,1.1%,3.3%
CN(C)S(=O)(=O)Nc1ccc(NS(=O)(=O)N(C)C)c(S(=O)(=O)c2ccccc2)c1,-7.4,11.4,-11.5%,-6.7%,-3.2%,3.8%
O=C(/C=C/c1ccccc1)N1CCC(c2ccccc2)C1 (centres undefined),.,107.1,?,-15.4%,-2.7%,3.6%
Brc1ccc(OCc2nnnn2-c2ccccc2)cc1,.,.,.,?,0.6%,?
Cc1occc1C(=O)NCCCCc1ccccc1,3.3,?,20µM*,17.8µM*,8.3%,11.0%
CN(C)c1cc2c(c(N(C)C)c1)C(=O)c1ccccc1C2=O,?,-18.7,-16.6%,0.708µM*,11.2µM*,-12.8%
O=C(Nc1ccc(Cc2ccncc2)cc1)C1CC1,8.3,?,-24.8%,-0.4%,-0.4%,1.2%
CCOc1ccccc1NC(=S)NCc1ccco1,1.3,-27.9,-19.5%,28.2µM*,13.8%,-3.1%
FC(F)Oc1ccc(NC(=S)NCc2cccnc2)cc1,.,.,.,-0.2%,7.4%,?
Cc1ccc2nc(SCc3nnc(-c4ccccc4)o3)[nH]c2c1,1.7,67.4,?,-15.7%,-2.5%,2.5%
COc1cc(NC(=O)c2nn(-c3ccc(F)cc3)c(=O)n(C)c2=O)cc(OC)c1OC,.,.,.,.,.,-6.4%[46 µM]
SMILES,IMPase cell inh,PNC assembly inh,HPGD inh,ALDH1A1 block,Luc counter,LMNA splice mod
Cc1[nH]c2ccccc2c1NC(=O)CN1CCN(C(=O)c2ccco2)CC1,.,.,.,6.31µM*,.,.
Cc1ccc(CSc2nc3ccccc3c(=O)[nH]2)cc1,.,.,.,-1.1%,-0.6%,.
CCCn1c(C)nc2c(NCc3ccccc3)nc(C)nc21,.,.,-11.1%,-5.4%,-7.2%,.
CCc1ccc(CN2CCN(C(=O)c3cccc(OC)c3OC)CC2)cc1,-11.1,-100.0*,-11.0%,?,0.9%,?
CC1(C)CC(=O)C2=C(C1)OC(c1ccc(O)cc1)C(C#N)=C2N (centres undefined),.,-17.5,-19.3%,1.12µM*,1.3%,?
Cn1ncc2c(Nc3cccc(C#N)c3)ncnc21,.,.,.,.,.,-4.8%[46 µM]
